The values that follow come from the supplement of paper PMC4894684.

Counter-ions that a name gives are not always drawn. ± gives the standard deviation of the averaged measurements. Where only a bound is given, the exact number is not on record here.

This test concerns Toxoplasma gondii RH (in HFF). Description: parasite growth relative to the screen mean (all compounds = 100%); higher = less inhibition of parasite growth. The conditions noted are these: 5 µM; 72 h; oxygen 21 %. The procedure, abridged: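 Growth values are relative to the mean of the whole screen and averaged over duplicate screens, with all compounds together set to 100%. Parasites (RH β-Gal–GFP Toxoplasma, MOI 1:5) were added within 2 h of pinning compounds at 5 µM final onto confluent human foreskin fibroblasts and grown 72 h at 21% O2. Parasite number came from CPRG β-Gal readings against in-plate standard curves.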
In turn, `CCOC(=O)[C@H](CCc1ccccc1)N[C@H]1CCc2ccccc2N(CC(=O)O)C1=O` [Benazepril hydrochloride] registered a parasite growth of 140 ± 36%.

As to `N[C@@H](Cc1cc(CP(=O)(O)O)cc(-c2ccccc2Cl)c1)C(=O)O`, the parasite growth is 122 ± 6.2%.

In the case of `COc1ccc(C2CC(c3c(O)cc(C)oc3=O)=NCCS2)c(OC)c1` (centres undefined), the parasite growth came out at 69.6 ± 9.3%.

`COc1ccc(S(=O)(=O)N2c3ccc(Cl)cc3[C@](O)(c3ccccc3Cl)[C@@H]2C(=O)N2CCC[C@H]2C(N)=O)cc1OC` returned a parasite growth of 144 ± 26%.

In the case of `CCOc1ccc(Nc2nc(-c3c(C)nc4ccccn34)cs2)cc1`, the parasite growth is 127 ± 44%.

`COc1cccc2c1C(=O)c1c(O)c3c(c(O)c1C2=O)C[C@@](O)(C(C)=O)C[C@@H]3O[C@H]1C[C@H](N)[C@H](O)[C@H](C)O1` [Daunorubicin hydrochloride] displayed a parasite growth of under 0%.

`Nc1ccc(-c2nc3ccc(-c4nc5ccc(N)cc5[nH]4)cc3[nH]2)cc1`: the parasite growth was found to be 89.6 ± 5.3%.

In the case of `OCC1OC(n2cnc3c(NC4CCCC4)nc(Cl)nc32)C(O)C1O` (centres undefined) [2-Chloro-N6-cyclopentyladenosine], the parasite growth is 138 ± 11%.

`COc1cc(OC)c(NC(=O)Nc2cc(C)on2)cc1Cl` had a parasite growth of 135 ± 17%.

As to `C=C1C(=O)O[C@H]2[C@H]1CC/C(C)=C/CC[C@@]1(C)O[C@@H]21` [Parthenolide], the parasite growth came out at 87.7 ± 4.2%.

Regarding `COc1ccc(CCCOC(Cn2ccnc2)c2ccc(OC)cc2)cc1` (centres undefined), the parasite growth was 95.6 ± 24%.

In turn, `Oc1cc2c(cc1O)C(c1ccccc1)CNCC2` (centres undefined) registered a parasite growth of 162 ± 47%.

`O=c1ncccn1[C@@H]1O[C@H](CO)[C@@H](O)[C@H]1O` [Zebularine] displayed a parasite growth of 119 ± 12%.

Regarding `Cc1ccc(NC2=CC(=O)c3sc(C)nc3C2=O)cc1` [Ryuvidine], the parasite growth was under 0%.

Turning to `O=S(=O)(c1cccc2cnccc12)N1CCCNCC1` [Fasudil hydrochloride], the parasite growth is 90.6 ± 21%.

On to `CSc1cc2c(cc1C(F)(F)F)N(C(=O)Nc1cccnc1)CC2`, for which the parasite growth is 122 ± 30%.

The molecule `O=[N+]([O-])c1cccc2c[nH]nc12` came in with a parasite growth of 97.2 ± 10%.

For `COc1cccc(NC(=O)/C=C/c2ccc(Cl)cc2)c1`, the parasite growth stood at 136.1 ± 0.67%.

Molecule `C[S+]([O-])c1ccc(-c2nc(-c3ccc(F)cc3)c(-c3ccncc3)[nH]2)cc1` (centres undefined) had a parasite growth of 8.46 ± 12%.

Turning to `CCO/C(O)=C1\C(C)=NC(c2ccccc2)=C(C(=O)OCc2ccc([N+](=O)[O-])cc2)C1C#Cc1ccccc1` (centres undefined), the parasite growth turned out to be 67.4 ± 16%.

Consider `OC(c1ccccc1)C1CCN(CCc2ccccc2)CC1` (centres undefined), for which the parasite growth is 70.7 ± 12%.

The molecule `Cc1c(C(=O)NN2CCOCC2)nn(-c2ccc(Cl)cc2Cl)c1-c1ccc(I)cc1` registered a parasite growth of 88.1 ± 20%.

As for `NCCCCCCCCCCNS(=O)(=O)c1cccc2c(Cl)cccc12` [A-7 hydrochloride], the parasite growth is 142 ± 17%.

In turn, `CC(C)C[C@H](NC(=O)N1CCCCCC1)C(=O)N[C@H](Cc1cn(C)c2ccccc12)C(=O)N[C@H](Cc1ccccn1)C(=O)O` yielded a parasite growth of 98.9 ± 45%.

In turn, `CC(=O)NCC(=O)N[C@H](CCC(=O)O)C(=O)O` [N-Acetylglycyl-D-glutamic acid] displayed a parasite growth of 132 ± 22%.

The molecule `Cc1ccc(=O)n(-c2ccccc2)c1` [Pirfenidone] had a parasite growth of 128 ± 11%.

As for `O=C1c2ccccc2CCC1CNCCc1ccc(O)cc1` (centres undefined) [HEAT hydrochloride], the parasite growth turned out to be 68.1 ± 13%.

`O=C(OCCN1CCCCC1)c1c[nH]c2ccccc12` had a parasite growth of 113 ± 7.7%.

On to `Cc1nc2ccc(NC(=O)Nc3ccnc4cccnc34)cc2o1`, for which the parasite growth was 88.83 ± 0.52%.

For the molecule `O=S(=O)(c1cccc2c(Cl)cccc12)N1CCCNCC1` [ML 9 hydrochloride], the parasite growth turned out to be 122 ± 19%.

With `CN(C)CCCC1(c2ccc(F)cc2)OCc2cc(C#N)ccc21` (centres undefined) [Citalopram hydrobromide], the parasite growth is 122 ± 3.6%.

The molecule `CC(C)NCC(O)COc1ccc(COCCOC(C)C)cc1` (racemic) [(±)-Bisoprolol hemifumarate] registered a parasite growth of 77.7 ± 0.94%.

In turn, `NS(=O)(=O)c1nn2cc(-c3ccccc3)nc2s1` registered a parasite growth of 108 ± 28%.

On to `O=C(O)C1(C(=O)O)CCC1.[NH2-].[NH2-].[Pt+2]` [Carboplatin], for which the parasite growth stood at 136 ± 19%.

For `COc1ccc2[nH]c(C(=O)c3ccccc3)cc2c1`, the parasite growth was determined as 38.5 ± 2.6%.

Molecule `CCn1c(=O)n(C2=C(CO)CN(CC3CCCCCCC3)CC2)c2ccccc21` gave a parasite growth of 174 ± 19%.

`CCC(=O)NC1Cc2ccccc2C(c2ccccc2)C1` (centres undefined): the parasite growth amounted to 73.8 ± 18%.

The molecule `CN1CCC[C@@H]1Cc1c[nH]c2ccc(CCS(=O)(=O)c3ccccc3)cc12` [Eletriptan hydrobromide] came in with a parasite growth of 126 ± 18%.

Regarding `CNc1cc2c(Nc3cccc(Br)c3)ncnc2cn1`, the parasite growth worked out at 128 ± 11%.
